Drawing on PubChem BioAssay (Tox21), this text covers Potency and outcome for eight molecules.

Experiment [1] in a line: A CellTox Green Cytotoxicity Assay to monitor cytotoxicity in HEK293 cells - 32 hour (AID 1224881). Also: nearly all actives have a fitted effect of over 40% in size. Put shortly: (§1)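 Fluorescence intensity, read at 0, 8, 16, 24, 32 and 40 h of compound treatment, reflected dye binding to DNA of dead HEK293 cells; compounds (23 nL, DMSO) were added 5 h after plating cells with reagent.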
The nature of experiment [2]: A CellTox Green Cytotoxicity Assay to monitor cytotoxicity in HepG2 cells - 0 hour (AID 1224882). Also: nearly all actives have a fitted effect of over 35% in size. Put shortly: (§2)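 Using 1536-well format, dye-containing HepG2 suspension was seeded, allowed 5 h at 37 C/5% CO2, dosed by pintool with compounds, positive and negative controls, and imaged for fluorescence across 40 h.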
A short description of experiment [3]: A CellTox Green Cytotoxicity Assay to monitor cytotoxicity in HepG2 cells - 32 hour (AID 1224883). Also: nearly all actives have a fitted effect of over 50% in size. In short, it runs like this: as §2
Experiment [4] is described as follows: A CellTox Green Cytotoxicity Assay to monitor cytotoxicity in HEK293 cells - 8 hour (AID 1224884). Also: nearly all actives have a fitted effect of over 35% in size. Put shortly:
as §1

A short description of experiment [5]: qHTS RealTime-Glo MT Cell Viability Assay in HepG2 cells - 16 hour (AID 1224885). Also: nearly all actives have a fitted effect of over 50% in size. Also: potency is read from the fitted curve at half-maximal effect. In short, it runs like this:
(§3)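 Real-time, nonlytic viability: 600 HepG2 cells/well mixed with NanoLuc enzyme plus prosubstrate; 5 h settle, compound (DMSO) added by pintool; luminescence monitored over 40 h at 37 C.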
For orientation: qHTS replaces the single test concentration by a dilution series.

Experiment [6] is described as follows: qHTS RealTime-Glo MT Cell Viability Assay in HEK293 cells - 24 hour (AID 1224886). Also: top concentration of the series differs between compounds; nearly all actives have a fitted effect of over 50% in size. Put shortly:
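Cells + reagent dispensed (600 cells/well, HEK293) → 5 h at 37 C/5% CO2 → 23 nL compound in DMSO pinned → 40 h at 37 C → luminescence read at 0, 8, 16, 24, 32, 40 h.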

Experiment [7] can be described thus: qHTS RealTime-Glo MT Cell Viability Assay in HEK293 cells - 8 hour (AID 1224887). Also: top concentration of the series differs between compounds; nearly all actives have a fitted effect of over 50% in size. In short, it runs like this: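 Viable HEK293 cells reduce a cell-permeant prosubstrate; the product diffuses out and is consumed by NanoLuc in the medium to give light. Compounds went in after a 5 h incubation and plates were read over the treatment course.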
A short description of experiment [8]: A CellTox Green Cytotoxicity Assay to monitor cytotoxicity in HEK293 cells - 16 hour (AID 1224888). Also: nearly all actives have a fitted effect of over 35% in size. In short, it runs like this:
as §1

Experiment [9] in a line: qHTS RealTime-Glo MT Cell Viability Assay in HepG2 cells - 0 hour (AID 1224889). Also: nearly all actives have a fitted effect of over 50% in size. Put shortly: as §3
The nature of experiment [10]: A CellTox Green Cytotoxicity Assay to monitor cytotoxicity in HepG2 cells - 8 hour (AID 1224890). Also: nearly all actives have a fitted effect of over 45% in size. In short, it runs like this: as §2
The nature of experiment [11]: qHTS assay to identify small molecule antagonists of the estrogen receptor alpha (ER-alpha) signaling pathway using the BG1 cell line in the presence of 0.1 nM 17-beta-estradiol - cell viability counter screen (AID 1259241). Also: nearly all actives have a fitted effect of over 40% in size. Put shortly:
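Cytotoxicity counter-screen: live-cell protease activity measured by fluorescence (30 min reagent step) in the same wells. Cells were VM7Luc4E2 with endogenous ER-alpha and ERE-driven luciferase, treated 22 hr at 37C alongside 0.1 nM 17beta-estradiol final.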

A short description of experiment [12]: qHTS assay to identify small molecule antagonists of the androgen receptor (AR) signaling pathway using the MDA cell line in the presence of 0.5 nM R1881 - cell viability counter screen (AID 1259242). Also: nearly all actives have a fitted effect of over 45% in size. Put shortly: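 Viability of MDA-kb2 cells was multiplexed with the luciferase AR readout; after 16 hr with compounds and R1881 at 0.5 nM final, CellTiter-Fluor fluorescence was recorded.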

Experiment [13] can be described thus: qHTS assay to identify small molecule HDAC inhibitors (AID 1259364).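 Also: wild-type HCT-116 cells with endogenous class I/II HDAC activity; top concentration of the series differs between compounds; nearly all actives have a fitted effect of over 45% in size.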 In short, it runs like this:
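Read-out: luminescence of HDAC-Glo I/II reagent, 30 min RT, reflecting class I/II deacetylase activity in whole HCT-116 cells pre-exposed 2 h to DMSO-dissolved compounds.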

The nature of experiment [14]: qHTS assay to identify small molecule HDAC inhibitors - cell viability counter screen (AID 1259365). In short, it runs like this: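 CellTiter-Glo luminescence (30 min, room temperature) reported viability after a 2 h compound exposure at 37 C. Cells: wild-type HCT-116, 1,500 per well, seeded the night before.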
Experiment [15] in a line: qHTS assay to identify small molecule agonists of the sonic hedgehog signaling (Shh) pathway - cell viability counter screen (AID 1259366). Also: nearly all actives have a fitted effect of over 50% in size. In short, it runs like this:
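Cytotoxicity counter screen: CellTiter-Fluor reagent added after 23 h compound exposure, then 1 h at 37C and fluorescence read. Cells were 3T3 Gli1-Luc, seeded 2,000 per well and dosed 4 h post-plating.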

Experiment [16] in a line: qHTS assay to identify small molecule antagonists of the sonic hedgehog signaling (Shh) pathway - cell viability counter screen (AID 1259367). Also: nearly all actives have a fitted effect of over 55% in size. Put shortly: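 Seed 3T3 Gli1-Luc cells at 2,000 per well; incubate 4 hr; add compound in DMSO, then conditioned medium; incubate at 37C with 5% CO2; add CellTiter-Fluor after 23 hr; read fluorescence 1 hr later.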
Experiment [17] is described as follows: qHTS assay to identify small molecule agonists of the sonic hedgehog signaling (Shh) pathway (AID 1259368; calls by dose curve;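 also: NIH/3T3-derived 3T3Gli1-Luc cells carrying a stable Gli1-driven firefly luciferase reporter; series mostly up to about 92 µM; nearly all actives have a fitted effect of over 15% in size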). Put shortly: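 A Gli1 transcriptional response element controlled firefly luciferase in 3T3Gli1-Luc cells. Compounds and a positive control were added 4 hr after plating, and cells were incubated a further 24 hr at 37 C before luminescence detection.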

For experiment [18], the target named is Estrogen receptor (Homo sapiens) (UniProt P03372). Description: qHTS assay to identify small molecule antagonists of the estrogen receptor alpha (ER-alpha) signaling pathway using the BG1 cell line in the presence of 0.1 nM 17-beta-estradiol (AID 1259244). Also: nearly all actives have a fitted effect of over 50% in size. Also: potency is read from the fitted curve at half-maximal effect. Put shortly:
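Estradiol at 0.1 nM (final) stimulates the endogenous ER-alpha of VM7Luc4E2 cells carrying an ERE-driven luciferase; compounds are co-incubated 22 h at 37C and luciferase output quantified by luminescence.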

Experiment [19] is described as follows: qHTS assay to identify small molecule phospholipidosis (PLD) inducers (AID 1259344; active = well fitted curve in the direction sought with a large enough effect; an effect the other way counts as inactive or inconclusive). Put shortly: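 Quantitative HTS in HepG2: compound plus LipidTOX Red dye for 24 h, paraformaldehyde fixation with Hoechst 33342, widefield high-content imaging; amiodarone as positive and DMSO as negative control.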

Records with an inconclusive call do not appear. More than one record can exist for a structure, and the calls need not agree. The source made the active and inactive calls. Unless noted, calls follow the shape of the dose curve; as a rule, active = well fitted curve in the direction sought with a large enough effect in the repeat runs; inconclusive = weak or mixed curves; inactive = no such curve, though single readings can be large; an effect the other way counts as inactive or inconclusive.

Sequence of Estrogen receptor (Homo sapiens) (P03372 whole entry, looked up): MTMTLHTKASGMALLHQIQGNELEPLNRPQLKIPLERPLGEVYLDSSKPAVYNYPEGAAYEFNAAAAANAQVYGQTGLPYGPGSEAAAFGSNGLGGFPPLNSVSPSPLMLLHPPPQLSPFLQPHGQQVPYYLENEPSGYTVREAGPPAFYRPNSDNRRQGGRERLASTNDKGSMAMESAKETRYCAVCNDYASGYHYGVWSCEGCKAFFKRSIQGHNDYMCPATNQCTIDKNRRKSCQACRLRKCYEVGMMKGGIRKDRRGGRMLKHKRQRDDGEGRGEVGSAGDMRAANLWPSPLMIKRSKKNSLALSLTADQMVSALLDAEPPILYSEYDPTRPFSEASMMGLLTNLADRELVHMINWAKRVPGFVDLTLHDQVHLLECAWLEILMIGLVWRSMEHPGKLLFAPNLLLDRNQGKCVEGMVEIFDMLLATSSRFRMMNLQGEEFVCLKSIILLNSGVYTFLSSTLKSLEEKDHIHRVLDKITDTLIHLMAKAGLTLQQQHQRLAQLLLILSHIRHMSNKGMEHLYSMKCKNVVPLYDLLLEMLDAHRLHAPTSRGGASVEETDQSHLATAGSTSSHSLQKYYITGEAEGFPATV

For the molecule `CNC(=O)Oc1cccc(N=CN(C)C)c1`, the Potency entry in experiment [1], in experiment [2], in [3], in experiment [4], in experiment [5] and in [6] was “inactive” in each case. For the same molecule, the Potency result in experiment [7], in experiment [8], in experiment [10], in experiment [11], in [12] and in [13] was “inactive” throughout. The Potency result in [14], in experiment [15], in experiment [16] and in [17] was “inactive” each time. For the same molecule, the molecule was called inactive in experiment [9].
With `CCCCC(CC)CO[N+](=O)[O-]` (centres undefined), the Potency result in experiment [1], in [2], in [3], in experiment [4], in [5] and in experiment [6] was “inactive” throughout. For the same molecule, the Potency entry in [7], in experiment [8], in experiment [10], in experiment [11], in experiment [12] and in [13] was “inactive” throughout. In addition, the Potency entry in experiment [14], in experiment [15], in [16] and in [17] was “inactive” each time. In [9], the call was inactive.
`CN1C[C@H](C(=O)N[C@]2(C)O[C@@]3(O)[C@@H]4CCCN4C(=O)[C@H](Cc4ccccc4)N3C2=O)C=C2c3cccc4[nH]cc(c34)C[C@H]21`: the Potency result in [1], in experiment [2], in experiment [3], in experiment [4], in experiment [6] and in experiment [7] was “inactive” each time. Moreover, the Potency result in experiment [8], in experiment [10], in [12], in experiment [13], in experiment [14] and in experiment [17] was “inactive” each time. The Potency was 19.6 µM (active) in experiment [5]; 27.4 µM (active) and inactive in experiment [18]. Also, the molecule was called inactive in experiment [9] and in experiment [19].
Take `CCOC(C(=O)OCCN(C)C)(c1ccccc1)c1ccccc1`: the Potency entry in [1], in [2], in [3], in experiment [4], in experiment [5] and in experiment [6] was “inactive” in each case. The Potency entry in experiment [7], in experiment [8], in experiment [10], in experiment [11], in [12] and in [13] was “inactive” throughout. Besides, the Potency result in experiment [14], in experiment [15] and in [17] was “inactive” each time. Further, the call in [9] was inactive.
As to `Cc1ccccc1`, the Potency entry in [1], in experiment [2], in experiment [3], in experiment [4], in [5] and in experiment [6] was “inactive” throughout. The Potency entry in [7], in experiment [8], in experiment [10], in experiment [11], in [12] and in [13] was “inactive” throughout. Besides, the Potency entry in experiment [14], in experiment [15], in experiment [16] and in [17] was “inactive” throughout. In addition, in experiment [9], the call was inactive.
For the molecule `Cc1ccc(N)c(C)c1`, the Potency entry in experiment [1], in experiment [2], in experiment [3], in [4], in experiment [5] and in experiment [6] was “inactive” throughout. In addition, the Potency entry in experiment [7], in experiment [8], in experiment [10], in [11], in [12] and in experiment [13] was “inactive” in each case. Further, the Potency result in experiment [14], in experiment [15], in experiment [16] and in experiment [17] was “inactive” each time. For the same molecule, the result in experiment [9] was inactive.
As to `CCOP(=O)(SC(C)CC)N1CCSC1=O` (centres undefined), the Potency entry in experiment [1], in [2], in experiment [3], in [4], in experiment [5] and in experiment [6] was “inactive” each time. Besides, the Potency entry in [7], in experiment [8], in experiment [10], in experiment [11], in [12] and in [13] was “inactive” throughout. The Potency result in [14], in experiment [15], in experiment [16] and in experiment [17] was “inactive” in each case. The result in experiment [9] was inactive.
Turning to `N#CC1(N=NC2(C#N)CCCCC2)CCCCC1`, the Potency result in [1], in [2], in [3], in experiment [4], in experiment [5] and in [6] was “inactive” throughout. The Potency result in experiment [7], in [8], in [10], in experiment [11], in [12] and in [13] was “inactive” in each case. In addition, the Potency entry in experiment [14], in [15], in [16] and in experiment [17] was “inactive” throughout. The result in experiment [9] was inactive.
